# Compounds with a hit are over-represented: about 4% of the library has one in this group of screens.
# TWEAK-Fn14 inh – inhibitors of TWEAK-Fn14 signaling, primary screen, luciferase reporter cells, uHTS | TWEAK-stimulated Fn14 reporter cells, luciferase luminescence, 8 h | AID 1159606, 2016 | actives 2% (n = 360,000) | inhibition, % at 10 µM; in the data active means inhibition above about 50%
# HIF-2a block – HIF-2a reporter inhibitors, primary screen, luminescence, 786-0 RCC cells; AID 624352, 2012; 786-0 RCC cells HIF-2a reporter, luciferase luminescence, overnight; inhibition, % at 18.8 µM; actives 0.72% (n = 360,000);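 active means inhibition of the luminescence signal of 40% or more relative to plate controls, in a single-dose primary screen at 18.75 µM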
# TROY signal inh – inhibitors of TROY-driven NF-kB signaling, primary screen, Q293 LMP1-TROYcd cells, NF-kB luciferase, uHTS. AID 1347056, 2019. inhibition, % at 10 µM. Q293 LMP1-TROYcd NF-kB luciferase reporter, 4 h. actives 0.98% (n = 360,000);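 active means compounds whose plate-normalised and pattern-corrected inhibition of the luciferase reporter signal at the single screening dose is 50% or more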
# CF NFkB block – inhibitors of PAF-induced NF-kB signaling, primary screen, cell-based, GFP fluorescence, uHTS. KKLEB NF-kB-GFP reporter, GFP fluorescence overnight. inhibition, % at 5 µM. actives 0.86% (n = 360,000). AID 588850, 2011;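 active means at least 50% inhibition at 5 µM, scaled per plate between neutral and stimulator controls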;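 further: PAF is a Pseudomonas aeruginosa culture filtrate used as stimulus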
# KKLEB cytotox – cytotoxicity in KKLEB CF airway cells, primary screen, cytotoxicity control for CF NF-kB inhibitor project, cell-based, uHTS, fluorescence assay plates; activity change (cytotoxicity), % at 5 µM; KKLEB CF airway cells viability, ATPlite luminescence, overnight; stronger effect = lower value; cells stimulated with P. aeruginosa culture filtrate; actives 0.36% (n = 360,000);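 active means corrected activity change at or below -50% at 5 µM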
# Peg3 promoter – Peg3 promoter-driven luciferase inhibitors, primary screen, cell-based, HeLa, luciferase luminescence; actives 1.7% (n = 360,000); AID 588405, 2011; HeLa PEG-Prom luciferase reporter, overnight; inhibition, % at 20 µM;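 active means inhibition of at least 50% at 20 µM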
# Mdm2-MdmX confirm – retested Mdm2-MdmX interaction blockers, confirmation, cell-based, luminescence, single concentration, set 2; shares compounds with HIF-2a block; SaOS-2 split-luciferase Mdm2/MdmX complementation; inhibition, % at 8 µM; actives 99% (n = 740);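 active means mean inhibition of the luminescence signal across two replicates at or above 26 percent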
# Target sequence (O15151 whole entry, looked up): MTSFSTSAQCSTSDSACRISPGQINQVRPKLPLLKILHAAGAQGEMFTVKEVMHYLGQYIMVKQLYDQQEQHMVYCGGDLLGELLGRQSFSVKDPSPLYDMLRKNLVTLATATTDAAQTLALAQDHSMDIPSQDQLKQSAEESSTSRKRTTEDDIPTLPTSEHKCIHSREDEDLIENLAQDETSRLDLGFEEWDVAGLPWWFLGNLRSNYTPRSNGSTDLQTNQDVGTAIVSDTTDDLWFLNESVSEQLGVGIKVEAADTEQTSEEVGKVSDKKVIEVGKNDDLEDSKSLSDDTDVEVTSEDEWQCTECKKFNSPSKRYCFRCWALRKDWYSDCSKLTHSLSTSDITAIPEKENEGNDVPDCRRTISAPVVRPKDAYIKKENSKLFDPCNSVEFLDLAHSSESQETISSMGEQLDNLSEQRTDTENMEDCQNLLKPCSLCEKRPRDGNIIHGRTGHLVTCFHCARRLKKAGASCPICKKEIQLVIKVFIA
# Target sequence (Q00987 whole entry, looked up): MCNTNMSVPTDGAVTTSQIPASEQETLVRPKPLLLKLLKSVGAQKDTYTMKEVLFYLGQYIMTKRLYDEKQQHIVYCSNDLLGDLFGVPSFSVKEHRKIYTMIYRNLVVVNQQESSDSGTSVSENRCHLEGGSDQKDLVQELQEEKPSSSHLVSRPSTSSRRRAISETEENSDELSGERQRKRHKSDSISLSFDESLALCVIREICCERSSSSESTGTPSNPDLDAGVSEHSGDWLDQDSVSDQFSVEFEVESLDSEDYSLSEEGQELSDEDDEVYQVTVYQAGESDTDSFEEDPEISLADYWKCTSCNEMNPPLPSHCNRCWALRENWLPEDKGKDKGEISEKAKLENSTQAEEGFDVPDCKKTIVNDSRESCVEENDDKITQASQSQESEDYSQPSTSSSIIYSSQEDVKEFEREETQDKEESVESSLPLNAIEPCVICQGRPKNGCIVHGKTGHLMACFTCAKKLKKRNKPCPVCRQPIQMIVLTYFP
# HIF-2a inh conf – HIF-2a reporter inhibitor retest, confirmation, luminescence, 786-0 RCC cells. inhibition, % at 18.8 µM. shares compounds with HIF-2a block. actives 56% (n = 1,800). AID 651580, 2012. HIF-2a luciferase reporter luminescence, overnight;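 active means mean inhibition across four replicates of at least 40 percent at the single tested concentration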
# HIF-1a cs – HIF-1a luciferase reporter signal reduction – MiaPaCa-2 cells, single concentration, counter-screen for HIF-2a inhibitor project, confirmation | shares compounds with HIF-2a block | MiaPaCa-2 HIF-1a luciferase reporter, desferoxamine, overnight | inhibition, % at 18.8 µM | actives 72% (n = 1,800) | AID 651589, 2012;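 active means mean inhibition of the reporter signal across four replicates at the single tested dose of 50% or more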
# A number is an active result; . = inactive; / = no result shown.
SMILES,TWEAK-Fn14 inh,HIF-2a block,TROY signal inh,CF NFkB block,KKLEB cytotox,Peg3 promoter,HIF-2a inh conf,HIF-1a cs,others
CCc1nc2ccc(C(=O)Nc3ccc4c(c3)OCC(=O)N4)cn2c1N(C)C(=O)C1CCCCC1,.,.,.,.,.,.,/,/,
COc1ccc(Br)cc1CSC(=N)N,.,.,.,.,.,.,/,/,
Cc1ccc(/C=C2/SC(=S)N(CCCC(=O)Nc3ccc(O)cc3)C2=O)cc1,.,.,.,.,.,.,/,/,Mdm2-MdmX confirm=101
CCOC(=O)[C@]12CCCC=C1N(CCC1=CCCCC1)C(=O)[C@H](CC(=O)N1CCC(c3ccccc3)CC1)C2,/,.,/,/,/,/,/,/,
C#CCN(C[C@@H]1[C@@H](OC(=O)Nc2cccs2)[C@@H](OC(=O)Nc2cccs2)Cn2c(=O)n(CCCCCC)c(=O)n21)S(=O)(=O)c1ccc(C)cc1,.,.,.,.,.,.,/,/,
CCc1ccc(NC(=O)c2cnn3ccccc23)cc1,93,50,53,.,.,.,68,75,
COc1ccc(OC)c(NC(=O)c2nc(S(=O)(=O)Cc3ccccc3)ncc2Cl)c1,76,89,83,89,-105,106,99,104,Mdm2-MdmX confirm=103
O=C(CCN1C(=O)/C(=C/c2ccccc2)SC1=S)N1CCCCCC1,.,67,.,.,.,105,/,/,Mdm2-MdmX confirm=102
CN(C)CCNC(=O)c1cc2c(s1)-c1ccc(Cl)cc1SC2,105,.,.,.,.,110,/,/,Mdm2-MdmX confirm=103
COC(=O)COc1ccc(NC(=O)C(c2ccccc2)c2ccccc2)cc1,.,88,.,.,.,.,.,.,
CCOC(=O)c1ccc(N=c2sc(C(=O)OC)cc(=O)n2Cc2ccco2)cc1,64,82,.,.,.,100,65,106,
COc1ccccc1NC(=O)Nc1nc(CC(=O)NCc2c(F)cccc2F)cs1,.,.,.,.,.,.,/,/,
CNC(=O)c1nnsc1S(=O)(=O)c1ccc(Cl)cc1,59,65,69,90,-92,106,74,50,Mdm2-MdmX confirm=104
O=C(COc1ccccc1Cl)Nc1ccc2c(c1)C(=O)NC2=O,.,.,.,.,.,.,/,/,
CCC(=O)OCC(=O)N=c1sccn1Cc1ccc(C)cc1,.,.,.,.,.,.,/,/,
O=c1nc(/C=C/c2cc([N+](=O)[O-])ccc2Cl)cc(C(F)(F)F)[nH]1,.,83,.,.,.,.,61,79,
CSc1nc(C2CC2)cc(-c2cccs2)c1C#N,.,51,.,94,-63,57,.,.,
C=C(CCO)C1=CCN(S(=O)C(C)(C)C)[C@@H]1CCO (stereo not given in full),.,.,.,.,.,.,/,/,
CC1(C(=O)NS(=O)(=O)c2ccc(C#N)cc2)CCN1C(=O)C1(c2ccc(Cl)cc2)CC1 (stereo not given),.,.,.,.,.,.,/,/,
COc1ccc2cc1Oc1ccc(cc1)C[C@H]1c3cc(c(OC)cc3CCN1C)Oc1c(OC)c(OC)cc3c1[C@@H](C2)N(C)CC3,.,.,.,.,.,52,/,/,Mdm2-MdmX confirm=100
CCN(CCO)CC1CCCC2CCCCC21 (stereo not given),.,.,.,/,/,/,/,/,
O=C(NCC(=O)N1CCC2(CC1)NCCc1[nH]cnc12)c1ccc2ccccc2c1,.,.,.,.,.,.,/,/,
O=C(Nc1ccccc1N1CCOCC1)C1CCCO1 (stereo not given),.,.,.,.,.,.,/,/,
C=CCOC(=O)CSCC(NC(=O)OC(C)(C)C)C(=O)OCC (stereo not given),.,58,.,.,.,.,45,.,
Oc1cc(OCc2ccccc2)ccc1-c1[nH]ncc1-c1ccccc1,.,57,.,.,.,.,.,.,
SMILES,TWEAK-Fn14 inh,HIF-2a block,TROY signal inh,CF NFkB block,KKLEB cytotox,Peg3 promoter,HIF-2a inh conf,HIF-1a cs,others
O=C(CNS(=O)(=O)c1ccc(Cl)c(C(F)(F)F)c1)NC1CCCCCC1,.,.,.,.,.,.,/,/,
Cc1cc2[nH]c3c4ccccc4nc(C)c3c2cc1C,.,92,78,.,-68,106,.,105,
Cc1cccc(C(=O)OCC(=O)NN2C(=O)NC3(CCC(C)CC3)C2=O)c1O (stereo not given),.,.,.,.,.,.,/,/,
C=C1C(=O)C23CCC4C(C)(C(=O)OC)CCCC4(C)C2CCC1(O)C3 (stereo not given),98,91,88,101,-102,101,99,103,
O=C(CCl)N=c1sccn1Cc1ccccc1Cl,.,.,.,78,-68,.,/,/,Mdm2-MdmX confirm=103
O=C(COC(=O)CCCOc1ccc(Cl)cc1Cl)NCc1ccccc1,.,64,.,.,.,.,63,54,
CCOC(=O)C1Nc2ccc(C(F)(F)F)cc2C2c3ccccc3CC12 (stereo not given),.,.,.,.,.,.,/,/,Mdm2-MdmX confirm=66
O=C1c2ccccc2C(=O)N1CCc1ccccn1,.,.,.,.,.,.,/,/,
COC(=O)COc1ccc(S(=O)(=O)N2CCN(c3ccccc3F)CC2)cc1,.,66,.,.,.,.,.,.,
CCC1Oc2ccc(C)cc2N(CC(=O)NCC2CCCO2)C1=O (stereo not given),.,.,.,.,.,.,/,/,
CN1CCc2c(sc(NC(=O)c3ccc([N+](=O)[O-])o3)c2C(N)=O)C1,52,55,65,82,.,107,55,104,Mdm2-MdmX confirm=101
C[C@H](CO)N1C[C@H](C)[C@@H](CN(C)Cc2ccncc2)OCc2cnnn2CCCC1=O,.,.,.,.,.,.,/,/,
CC(=O)C(=Cc1ccc(-c2ccccc2)cc1)C(=O)c1ccccc1,55,65,.,/,/,/,.,103,
CCCCN(C=O)c1c(CC)nc2ccc(C(=O)NCc3cccs3)cn12,.,.,.,.,.,.,/,/,
CC1OC(C2CCCCC2)Cc2[nH]c(=S)[nH]c(=O)c21 (stereo not given),.,.,.,/,/,/,/,/,
CC(C)n1c(/C=C/[C@H](O)C[C@H](O)CC(=O)O)c(-c2ccc(F)cc2)c2ccccc21,.,45,.,.,.,.,.,.,

# Source: PubChem BioAssay
